PubChem BioAssay (NCI)
Several values for one entry are separate records, joined by “and”; a condition that tells them apart may be missing. Identical values can stand only once. Compounds without any hit were thinned out: in the full panel of roughly 83,000, 20% have a hit.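 A percent growth of 40 corresponds to 60% growth inhibition; 0 means no net growth; -100 means all cells died. Active threshold: below 10.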 Activity calls are given as the source filed them.

Experiments:
Assay in all cases: NCI-60 one-dose screen, 48 h (100 = growth as untreated, 0 = no growth, -100 = all killed)
EKVX NSCLC = system: EKVX NSCLC
SN12C renal = system: SN12C renal
UO-31 renal = system: UO-31 renal
TK-10 renal = system: TK-10 renal
ACHN renal = system: ACHN renal
CAKI-1 renal = system: CAKI-1 renal
A498 renal = system: A498 renal
CCRF-CEM leukemia = system: CCRF-CEM leukemia
MOLT-4 leukemia = system: MOLT-4 leukemia
SR leukemia = system: SR leukemia

Measured: growth

Cn1c2nc3ccccc3c-2nc2ccccc21
inactive: EKVX NSCLC; 10 µM 81.2% | SN12C renal; 10 µM 95% and 87.7% | UO-31 renal; 10 µM 71.9% and 48.3% | TK-10 renal; 10 µM 113% and 109% | ACHN renal; 10 µM 94.4% and 79.1% | CAKI-1 renal; 10 µM 73.9% and 93.6% | A498 renal; 10 µM 45.9% and 80.3% | MOLT-4 leukemia; 10 µM unless noted 97.9% and 96.7% | SR leukemia; 10 µM 83.5% and 91.1%
95.8% (inactive) and -21.8% (active): CCRF-CEM leukemia; 10 µM

CN(C)c1ccc(/C=C/c2ccnc3ccccc23)cc1N
inactive: EKVX NSCLC; 10 µM 52.5% | SN12C renal; 10 µM 70.5% | UO-31 renal; 10 µM 45.5% | TK-10 renal; 10 µM 74.7% | ACHN renal; 10 µM 68.6% | CAKI-1 renal; 10 µM 60.9% | A498 renal; 10 µM 62.8% | CCRF-CEM leukemia; 10 µM 44.3% | MOLT-4 leukemia; 10 µM unless noted 54.8% | SR leukemia; 10 µM 41.4%

Cc1cc(N=C2C=CC(=[N+](C)C)C=C2)c(N)cc1N
inactive: EKVX NSCLC; 10 µM 85.4% | SN12C renal; 10 µM 88.7% | UO-31 renal; 10 µM 71.5% | TK-10 renal; 10 µM 106% | ACHN renal; 10 µM 91% | CAKI-1 renal; 10 µM 92.8% | A498 renal; 10 µM 75.7% | CCRF-CEM leukemia; 10 µM 89.3% | MOLT-4 leukemia; 10 µM unless noted 91.3%

CCOC(=O)[C@]1(Br)CC[C@@]1(Br)C(=O)OCC
inactive: EKVX NSCLC; 10 µM 99.5% | SN12C renal; 10 µM 98.1% | UO-31 renal; 10 µM 61.5% | TK-10 renal; 10 µM 95.9% | ACHN renal; 10 µM 78.9% | CAKI-1 renal; 10 µM 90.3% | A498 renal; 10 µM 115% | CCRF-CEM leukemia; 10 µM 99.8% | MOLT-4 leukemia; 10 µM unless noted 36.8%

CCC(C)(c1ccc(O)c(C)c1)c1ccc(O)c(C)c1
inactive: EKVX NSCLC; 10 µM 82.5% | SN12C renal; 10 µM 84.9% | UO-31 renal; 10 µM 76% | TK-10 renal; 10 µM 249% | ACHN renal; 10 µM 98.8% | CAKI-1 renal; 10 µM 62.1% | A498 renal; 10 µM 110% | CCRF-CEM leukemia; 10 µM 89% | MOLT-4 leukemia; 10 µM unless noted 130% | SR leukemia; 10 µM 113%

O=[N+]([O-])c1cc(S(=O)(=O)Nc2ccccc2)ccc1Cl
inactive: EKVX NSCLC; 10 µM 86.1% | SN12C renal; 10 µM 95.7% | UO-31 renal; 10 µM 76.7% | TK-10 renal; 10 µM 99.1% | ACHN renal; 10 µM 94.2% | CAKI-1 renal; 10 µM 77.3% | A498 renal; 10 µM 96.8% | CCRF-CEM leukemia; 10 µM 85.9% | MOLT-4 leukemia; 10 µM unless noted 89%

N#CC(=C1C=CC(=NO)C=C1)c1ccccc1
active: ACHN renal; 10 µM 9.06% | CCRF-CEM leukemia; 10 µM 3.4% | SR leukemia; 10 µM -17.5%
inactive: EKVX NSCLC; 10 µM 55.1% | SN12C renal; 10 µM 10.3% | UO-31 renal; 10 µM 48.4% | TK-10 renal; 10 µM 27.2% | CAKI-1 renal; 10 µM 52.3% | A498 renal; 10 µM 48% | MOLT-4 leukemia; 10 µM unless noted 19.2%

N#C/C(=C/N1C(=O)/C(=C/c2ccc([N+](=O)[O-])cc2)SC1=S)c1nc2ccccc2s1
active: A498 renal; 10 µM 6.8%
inactive: EKVX NSCLC; 10 µM 82.3% | SN12C renal; 10 µM 89.3% | UO-31 renal; 10 µM 64% | TK-10 renal; 10 µM 96.3% | ACHN renal; 10 µM 86.5% | CAKI-1 renal; 10 µM 97% | CCRF-CEM leukemia; 10 µM 84% | MOLT-4 leukemia; 10 µM unless noted 78.8% | SR leukemia; 10 µM 73.8%

O=C(CNS(=O)(=O)Cc1ccccc1)NNc1ccccc1
inactive: EKVX NSCLC; 10 µM 53.3% | SN12C renal; 10 µM 75% | UO-31 renal; 10 µM 35.7% | TK-10 renal; 10 µM 90.6% | ACHN renal; 10 µM 36.7% | CAKI-1 renal; 10 µM 39.8% | A498 renal; 10 µM 108% | CCRF-CEM leukemia; 10 µM 45.2% | MOLT-4 leukemia; 10 µM unless noted 35.4% | SR leukemia; 10 µM 39.2%

NCc1c(O)ccc2ccccc12
inactive: EKVX NSCLC; 10 µM 106% | SN12C renal; 10 µM 90.9% | UO-31 renal; 10 µM 81.3% | TK-10 renal; 10 µM 108% | ACHN renal; 10 µM 103% | CAKI-1 renal; 10 µM 74.3% | A498 renal; 10 µM 105% | CCRF-CEM leukemia; 10 µM 93% | MOLT-4 leukemia; 10 µM unless noted 93.3% | SR leukemia; 10 µM 87.8%

S=P(N1CC1)(N1CC1)N1CC1
inactive: EKVX NSCLC; 10 µM 107% and 90.2% | EKVX NSCLC; 100 µM 101% | SN12C renal; 10 µM 98.5% and 72.8% | SN12C renal; 100 µM 44.1% | UO-31 renal; 10 µM 71.9% and 83.7% | UO-31 renal; 100 µM 39.1% | TK-10 renal; 10 µM 115% and 111% | TK-10 renal; 100 µM 98.8% | ACHN renal; 10 µM 104% and 60.1% | CAKI-1 renal; 10 µM 91.6% and 47.4% | A498 renal; 10 µM 122% and 69.4% | A498 renal; 100 µM 67.8% | CCRF-CEM leukemia; 10 µM 107% and 106% | CCRF-CEM leukemia; 100 µM 21.4% | MOLT-4 leukemia; 10 µM 98.2% and 61.8% | MOLT-4 leukemia; 100 µM 22.6% | SR leukemia; 10 µM 35.4% | SR leukemia; 100 µM 22.6%
active: ACHN renal; 100 µM 8.37% | CAKI-1 renal; 100 µM 2.65%

CCC(=O)Oc1ccc(/C=N/NC(N)=S)nc1
inactive: EKVX NSCLC; 10 µM 86.3% | SN12C renal; 10 µM 32.5% | UO-31 renal; 10 µM 29.7% | TK-10 renal; 10 µM 86.3% | A498 renal; 10 µM 52% | MOLT-4 leukemia; 10 µM unless noted 10.8%
active: ACHN renal; 10 µM 8.62% | CAKI-1 renal; 10 µM -2.02% | CCRF-CEM leukemia; 10 µM -0.545%

Cc1cc(Cl)ccc1NC(=O)/C(Cl)=C1/Sc2ccccc2NC1=O
inactive: EKVX NSCLC; 10 µM 70.4% | SN12C renal; 10 µM 106% | UO-31 renal; 10 µM 76.4% | TK-10 renal; 10 µM 146% | ACHN renal; 10 µM 85.4% | CAKI-1 renal; 10 µM 60.8% | A498 renal; 10 µM 131% | CCRF-CEM leukemia; 10 µM 76.5% | MOLT-4 leukemia; 10 µM unless noted 83.5% | SR leukemia; 10 µM 100%

O=Nc1ccc(Nc2ccccc2)cc1
active: CCRF-CEM leukemia; 10 µM 2.09%
inactive: EKVX NSCLC; 10 µM 89.2% | SN12C renal; 10 µM 95.6% | UO-31 renal; 10 µM 53.9% | TK-10 renal; 10 µM 116% | ACHN renal; 10 µM 41.5% | CAKI-1 renal; 10 µM 66.1% | A498 renal; 10 µM 87.2% | MOLT-4 leukemia; 10 µM unless noted 15% | SR leukemia; 10 µM 28.2%

COc1ccc2oc(-c3ccc(Cl)cc3)c(N3CCN(C)CC3)c2c1
inactive: EKVX NSCLC; 10 µM 50.7% | SN12C renal; 10 µM 37.2% | A498 renal; 10 µM 52.4% | MOLT-4 leukemia; 10 µM unless noted 12.5%
active: UO-31 renal; 10 µM -5.46% | TK-10 renal; 10 µM -1.47% | ACHN renal; 10 µM 4.13% | CAKI-1 renal; 10 µM -11.6% | CCRF-CEM leukemia; 10 µM -12.6%

O=C(NC(=S)Nc1ccccn1)c1ccccc1
inactive: EKVX NSCLC; 10 µM 74.8% | SN12C renal; 10 µM 97.1% | UO-31 renal; 10 µM 93.9% | TK-10 renal; 10 µM 125% | ACHN renal; 10 µM 95.1% | CAKI-1 renal; 10 µM 82% | A498 renal; 10 µM 70.5% | CCRF-CEM leukemia; 10 µM 62.2% | MOLT-4 leukemia; 10 µM unless noted 93.1% | SR leukemia; 10 µM 112%

Cc1cc(C)c(N2C(=O)CC(Sc3ccccc3N)C2=O)c(C)c1 (stereo not drawn)
inactive: EKVX NSCLC; 10 µM 87.1% | SN12C renal; 10 µM 90.4% | UO-31 renal; 10 µM 55.5% | TK-10 renal; 10 µM 123% | ACHN renal; 10 µM 87.7% | CAKI-1 renal; 10 µM 47.7% | A498 renal; 10 µM 54.2% | CCRF-CEM leukemia; 10 µM 34.9% | MOLT-4 leukemia; 10 µM unless noted 76.5% | SR leukemia; 10 µM 23.4%

COc1ccc(C(C#N)=C2C=CC(=NO)C=C2)cc1
inactive: EKVX NSCLC; 10 µM 125% | SN12C renal; 10 µM 95.8% | UO-31 renal; 10 µM 67% | TK-10 renal; 10 µM 12.9% | ACHN renal; 10 µM 78.5% | CAKI-1 renal; 10 µM 93.6% | A498 renal; 10 µM 114% | CCRF-CEM leukemia; 10 µM 29.8% | MOLT-4 leukemia; 10 µM unless noted 58.4% | SR leukemia; 10 µM 49.8%

CC(=O)O[C@H]1C(=O)[C@@]2(C)[C@H]([C@H](OC(=O)c3ccccc3)[C@]3(O)C[C@H](OC(=O)[C@H](O)[C@@H](NC(=O)c4ccccc4)c4ccccc4)C(C)=C1C3(C)C)[C@]1(OC(C)=O)CO[C@@H]1C[C@@H]2O
-2.72% (active) and 12.2% (inactive): SR leukemia; 10 µM
inactive: EKVX NSCLC; 0.01 µM 60.7% | EKVX NSCLC; 2.5 µM 35% | EKVX NSCLC; 5 µM 40.5% | EKVX NSCLC; 10 µM 47.1% and 41.5% | SN12C renal; 0.01 µM 46.3% | SN12C renal; 2.5 µM 25.5% | SN12C renal; 5 µM 32% | SN12C renal; 10 µM 55.6% and 33.2% | UO-31 renal; 0.01 µM 103% | UO-31 renal; 2.5 µM 42.6% | UO-31 renal; 5 µM 42.7% | TK-10 renal; 0.01 µM 87.7% | TK-10 renal; 2.5 µM 44.7% | TK-10 renal; 5 µM 46.1% | TK-10 renal; 10 µM 18.4% and 43.6% | ACHN renal; 0.01 µM 95.3% | ACHN renal; 2.5 µM 42.4% | ACHN renal; 5 µM 44.8% | ACHN renal; 10 µM 25.4% and 43.1% | CAKI-1 renal; 0.01 µM 93.4% | CAKI-1 renal; 2.5 µM 22.2% | CAKI-1 renal; 5 µM 23.1% | CAKI-1 renal; 10 µM 25.1% and 23.4% | A498 renal; 0.01 µM 61.7% | A498 renal; 2.5 µM 74.4% | A498 renal; 5 µM 96.2% | A498 renal; 10 µM 93.6% and 52.1% | CCRF-CEM leukemia; 0.01 µM 11.7% | MOLT-4 leukemia; 0.01 µM 48.2% | MOLT-4 leukemia; 10 µM 22.8% | SR leukemia; 0.01 µM 19.1%
9.24% (active) and 39.3% (inactive): UO-31 renal; 10 µM
active: CCRF-CEM leukemia; 2.5 µM 2.13% | CCRF-CEM leukemia; 5 µM 5.52% | CCRF-CEM leukemia; 10 µM 7.71% and 5.2% | SR leukemia; 2.5 µM 7.15% | SR leukemia; 5 µM 9.15%
